The record followed here is PubChem BioAssay.

Usually viability stands for a read-out of living cells in per cent, often relative to untreated cells. Broadly, the inhibition is the relative decrease from the control value, in per cent.

A short description of experiment [1]: reducers of endogenous Her2 protein level, primary screen, SKBR3 breast tumor cells, AlphaScreen, ATP viability (AID 461;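 active means Her2 level under about 52% in both replicate screens, with viability over 70% of control, limit read from the data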;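 on Her2 level: lower value means less Her2 protein in the cells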;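 on viability: percent of carrier control wells set as 100% viability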). The conditions noted are these: 18-24 h, measured here: SKBR3 viability, ATP luminescence, at 10 µM. (In general: Alpha assays give light when donor and acceptor beads are brought close together.)
The target of experiment [2] is Receptor tyrosine-protein kinase erbB-2 (Homo sapiens) (UniProt P04626). The experiment is described as above. Particulars: 18-24 h, at 10 µM, stronger effect = lower value.
Experiment [3] in a line: SK-BR-3 cell growth inhibitors, pilot screen, 24 h, human (AID 572;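 active means viability at or below 10% of carrier control in both of two separate runs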;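 further: compound exposure lasted between 18 and 24 h rather than exactly 24 h; 100% = carrier-treated control wells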). The conditions noted are these: SK-BR-3 viability, CellTiter-Glo luminescence, at 10 µM, stronger effect = lower value. A general note: In ATP-based viability assays light output follows the ATP content of the culture.
The nature of experiment [4]: HUVEC growth inhibition – cell-based, human, primary screen (AID 575;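 active means viability at or below 30% in both replicate assays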;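 further: 100% = median of untreated cell wells with 0.1% DMSO on each plate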). The conditions noted are these: HUVEC proliferation, CellTiter-Glo luminescence, 72 h; at 10 µM; stronger effect = lower value.
The nature of experiment [5]: growth inhibitors of H69AR lung tumor, primary screen, human, duplicate replicates (AID 580;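 active means viability at or under a set limit in both replicates, limit being median viability minus 3 SD, cut at about 48% in these data, passing the limit was not always enough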;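 further: 100% = mean luminescence of untreated wells and 0% = no signal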). The conditions noted are these: H69AR lung tumor cells viability, ATP luminescence, 72 h; at 10 µM; stronger effect = lower value.
Experiment [6] is described as follows: reversal of MRP1-mediated doxorubicin resistance, pilot screen, H69AR cells, doxorubicin co-treatment (AID 601;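 active means viability loss from added drug above about 55%, and viability with drug at most 40%, in both replicates, limit read from the data, passing the limit was not always enough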). The conditions noted are these: CellTiter-Glo, 72 h, at 10 µM; for differential viability (reversal): stronger effect = higher value.
Experiment [7] can be described thus: 384-well plate pilot, post-Golgi transport modulator project, inhibition of yeast transport mutant growth (AID 636; in the data active means inhibition above about 31%). Particulars: absorbance 615 nm, about 18 h, stronger effect = higher value.
Experiment [8] in a line: growth suppression of yeast trafficking mutant, preliminary HTS, modulators of trafficking downstream of Golgi apparatus project, 1536-format plate, OD 615 nm (AID 637; in the data active means inhibition above about 30%). Particulars: yeast transport mutant growth, absorbance 615 nm, 18 h; stronger effect = higher value.
Experiment [9] in a line: OD615 S. cerevisiae growth inhibition, permissive medium, pilot counter-assay, permissive growth control for S. cerevisiae lifespan shortening project (AID 705;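 active means growth inhibition above 25% in both replicates, a cutoff set 3 SD above the mean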). The conditions noted are these: OD615, 24 h, at 10 µM, stronger effect = higher value.
Experiment [10] can be described thus: Restrictive medium S. cerevisiae growth inhibition, OD615, pilot screen of yeast lifespan reduction project, restrictive growth control (AID 706;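 active means growth inhibition above a set limit, 3 SD over mean compound inhibition, in both replicates, cut at about 43% in these data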;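 further: modified DeaD lifespan yeast strain shifted to restrictive glucose medium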). The conditions noted are these: OD615, 48 h, at 10 µM, stronger effect = higher value.
Experiment [11] in a line: viability gain of MRP-1-high H69AR cells under doxorubicin, pilot screen, MRP-1 activator project, CellTiter-Glo, duplicate (AID 807).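 Further: compound pretreatment 18-22 h then 72 h combined with doxorubicin; 0% = doxorubicin alone and 100% = vehicle without doxorubicin.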 The conditions noted are these: H69AR viability with doxorubicin, CellTiter-Glo luminescence; at 10 µM; stronger effect = higher value.
Experiment [12] is described as follows: growth suppression of beta-catenin knockout HCT116, pilot screen, human colon tumor cells (AID 823;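 active means cell viability at or below a set limit in both duplicate runs, the limit being the all-compound median minus 4 SD, cut at about 23% in these data, passing the limit was not always enough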;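 further: 0% = wells killed by 20 µM Hyamine and 100% = untreated DMSO cell wells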). The conditions noted are these: CellTiter-Glo, 60 h, at 10 µM, stronger effect = lower value.
A short description of experiment [13]: growth suppression of PTEN-deleted HCT116, pilot screen, cell-based, HCT116 clonal line, CellTiter-Glo (AID 824;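 active means viability at or below 27.92% in each of two runs, the all-compound median minus 4 SD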;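 further: 0% = 20 µM Hyamine control and 100% = vehicle cell control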). The conditions noted are these: 60 h, at 10 µM, stronger effect = lower value.
Experiment [14] is described as follows: inhibitors of the yeast RAM network, pilot screen, dse1pr::URA3 reporter, 5-FOA selection (AID 869;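 active means inhibition over a set limit, the all-compound mean plus 3 SD, in both replicate runs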;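 further: 0% = DMSO wells with no growth and 100% = 10 µM 1-NA-PP1 with full growth; RAM network block rescues cells from 5-FOA so hits raise OD615 growth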). Particulars: S. cerevisiae dse1pr::URA3 5-FOA growth, OD615, 2 d; at 10 µM; stronger effect = higher value; strain carries analog-sensitive mutant Cbk1 kinase.
Experiment [15] is described as follows: RAM signaling pathway blockade in yeast – S. cerevisiae, Pdr1DBD-CYC8 efflux-inhibited sensitized strain, primary screen (AID 1298;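 active means RAM network inhibition above 8.4% in each of two replicates, 3 SD over the compound average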;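 further: 0% = DMSO untreated cells without growth and 100% = 10 µM 1-NA-PP1 full growth; higher means more yeast growth rescued from 5-FOA killing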). Particulars: S. cerevisiae cbk1-as DSE1-URA3 strain, 5-FOA growth OD615, 2 d; at 50 µM; stronger effect = higher value.
Setting [16] is: H69AR cells + 2 uM doxorubicin, measured here: viability with 2 uM doxorubicin, stronger effect = lower value.
Setting [17] is: H69AR cells, compound alone cytotoxicity.

The structures appear in SMILES notation. Records with an inconclusive call do not appear. Active and inactive are the calls of the source.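 How the source made its calls, unless noted: active means viability increase at or above a cutoff of the median across tested compounds plus 3 SD (cut at about 8.5% in these data, passing the limit was not always enough); inconclusive means some gains above the cutoff, reason not given; inactive means the rest.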

Sequence of Receptor tyrosine-protein kinase erbB-2 (Homo sapiens) (P04626 whole entry, looked up): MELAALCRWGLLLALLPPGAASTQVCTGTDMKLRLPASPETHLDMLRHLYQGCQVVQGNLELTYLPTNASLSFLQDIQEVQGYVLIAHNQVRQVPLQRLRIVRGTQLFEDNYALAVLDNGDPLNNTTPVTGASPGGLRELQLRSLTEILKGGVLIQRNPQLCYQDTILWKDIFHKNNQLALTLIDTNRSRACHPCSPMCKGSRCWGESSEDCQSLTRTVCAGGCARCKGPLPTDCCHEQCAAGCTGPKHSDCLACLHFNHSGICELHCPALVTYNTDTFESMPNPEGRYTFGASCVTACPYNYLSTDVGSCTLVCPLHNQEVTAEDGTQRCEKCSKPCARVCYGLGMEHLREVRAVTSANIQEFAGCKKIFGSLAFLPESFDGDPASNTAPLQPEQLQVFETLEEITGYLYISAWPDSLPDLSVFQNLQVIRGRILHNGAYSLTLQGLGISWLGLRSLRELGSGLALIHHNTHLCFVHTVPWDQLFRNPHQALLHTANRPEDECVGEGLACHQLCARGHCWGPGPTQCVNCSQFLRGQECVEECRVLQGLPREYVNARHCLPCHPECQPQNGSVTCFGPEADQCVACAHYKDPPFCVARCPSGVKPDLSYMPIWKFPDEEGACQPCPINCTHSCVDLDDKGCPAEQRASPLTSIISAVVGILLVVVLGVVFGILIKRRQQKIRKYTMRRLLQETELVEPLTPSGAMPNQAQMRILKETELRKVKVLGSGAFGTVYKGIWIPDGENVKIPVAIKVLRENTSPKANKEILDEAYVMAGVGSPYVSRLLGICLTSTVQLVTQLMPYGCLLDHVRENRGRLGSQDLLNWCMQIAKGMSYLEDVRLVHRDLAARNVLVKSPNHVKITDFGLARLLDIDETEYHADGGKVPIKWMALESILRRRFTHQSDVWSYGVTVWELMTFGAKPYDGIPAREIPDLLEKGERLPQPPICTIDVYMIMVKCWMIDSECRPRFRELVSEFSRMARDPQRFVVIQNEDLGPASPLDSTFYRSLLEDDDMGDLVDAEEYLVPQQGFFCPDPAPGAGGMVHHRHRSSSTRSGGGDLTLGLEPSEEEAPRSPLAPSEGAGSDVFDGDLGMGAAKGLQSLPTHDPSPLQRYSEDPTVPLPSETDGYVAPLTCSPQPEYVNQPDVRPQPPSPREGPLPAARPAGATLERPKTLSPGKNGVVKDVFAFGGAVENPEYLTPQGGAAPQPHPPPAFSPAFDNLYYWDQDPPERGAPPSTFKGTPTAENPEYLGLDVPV

For the compound `Cc1[nH]nc2c1C(=O)CC(C)(C)C2`, the viability in experiment [1] was 95.5%; in [3], 95.5% (inactive); in [4], 100% (inactive); in [5], 89% (inactive); in [6] (setting [16]) it was 83.7%; in experiment [6] (setting [17]), 89%. Besides, the viability is 95.8% (inactive) in experiment [12] and 94% (inactive) in experiment [13]. In addition, the Her2 level in experiment [2] was 100% (inactive). Also, in [6] (H69AR cells + 2 uM doxorubicin), the differential viability (reversal) was 5.23% (inactive). Moreover, the inhibition is -1.67% (inactive) in experiment [7], -10.3% (inactive) in experiment [8] and 1.44% (inactive) in [14]. Besides, the growth inhibition in [9] was 2.65% (inactive); in experiment [10] it was -3.72% (inactive). In addition, in experiment [11], the viability increase was -4.31% (inactive). In addition, the RAM network inhibition in [15] is 1.23% (inactive).
For the compound `CCOc1ccc(Cn2nnc(C(=O)Nc3ccc(OC)cc3OC)c2N)cc1`, the viability in experiment [1] was 96.5%; in [3], 96.5% (inactive); in experiment [4] it was 67.5% (inactive); in experiment [5], 102% (inactive); in experiment [6] (setting [16]), 99.8%; in [6] (setting [17]) it was 102%. The viability in experiment [12] is 83.3% (inactive); in experiment [13], 82.8% (inactive). Further, in [2], the Her2 level is 102% (inactive). The differential viability (reversal) in experiment [6] (H69AR cells + 2 uM doxorubicin) is 2.46% (inactive). In addition, the figures for the inhibition in experiment [7], in experiment [8] and in [14] were -1.07% (inactive), -5.9% (inactive) and 3.14% (inactive), respectively. Moreover, the growth inhibition in experiment [9] was -10.3% (inactive); in [10], -9.57% (inactive). Besides, the viability increase in [11] is -4.36% (inactive). Besides, in experiment [15], the RAM network inhibition was 4.87% (inactive).
On to `CC1Cc2nc(SCC(=O)Nc3nccs3)n(C)c(=O)c2S1` (stereo not given), for which the viability in experiment [1] is 90%; in [3] it was 90% (inactive); in experiment [4], 72.7% (inactive); in [5], 77.8% (inactive); in experiment [6] (setting [16]), 77.8%; in [6] (setting [17]), 77.8%. Also, the figures for the viability in [12] and in experiment [13] were 105% (inactive) and 96.7% (inactive), respectively. In addition, the Her2 level in [2] was 89% (inactive). Further, the differential viability (reversal) in experiment [6] (H69AR cells + 2 uM doxorubicin) is -0.05% (inactive). In addition, the values for the inhibition in [7], in experiment [8] and in [14] were -5.07% (inactive), -1.67% (inactive) and 1.56% (inactive), respectively. The results for the growth inhibition in experiment [9] and in experiment [10] were -2.9% (inactive) and -5.05% (inactive), respectively. The viability increase in experiment [11] is -2.52% (inactive). Moreover, in experiment [15], the RAM network inhibition was 6.27% (inactive).
`CCOCCCNC(=O)Cn1ncc2c(=O)oc3ccccc3c21`: the viability in experiment [1] is 95%; in experiment [3], 95% (inactive); in [4], 81.5% (inactive); in [5], 90.5% (inactive); in experiment [6] (setting [16]), 93.9%; in experiment [6] (setting [17]), 90.5%. In addition, the viability in experiment [12] was 101% (inactive); in experiment [13], 94.3% (inactive). Besides, the Her2 level in experiment [2] is 98% (inactive). Further, the differential viability (reversal) in experiment [6] (H69AR cells + 2 uM doxorubicin) was -3.42% (inactive). In addition, the inhibition is 1.79% (inactive) in [7], -2.83% (inactive) in experiment [8] and -0.73% (inactive) in experiment [14]. Moreover, the growth inhibition in [9] is 7.44% (inactive); in [10], 15.2% (inactive). Moreover, in experiment [11], the viability increase is -0.6% (inactive). Also, the RAM network inhibition in experiment [15] is 1.15% (inactive).
Take `Cc1nc2ccc(S(=O)(=O)NC(C(=O)NCc3cccs3)C(C)C)cc2s1` (stereo not given): the viability in experiment [1] was 88.5%; in [3], 88.5% (inactive); in [4], 97.9% (inactive); in [5], 111% (inactive); in experiment [6] (setting [16]) it was 92.6%; in experiment [6] (setting [17]), 111%. Moreover, the viability in experiment [12] is 102% (inactive); in [13], 99.6% (inactive). Also, the Her2 level in experiment [2] is 116% (inactive). Moreover, the differential viability (reversal) in experiment [6] (H69AR cells + 2 uM doxorubicin) was 18.2% (inactive). For the same compound, the figures for the inhibition in experiment [7], in experiment [8] and in experiment [14] were -5% (inactive), -2.67% (inactive) and 2.96% (inactive), respectively. Also, the values for the growth inhibition in [9] and in [10] were -3.81% (inactive) and -9.54% (inactive), respectively. Besides, the viability increase in [11] is -0.45% (inactive). Also, the RAM network inhibition in experiment [15] was 5.02% (inactive).
